Results from PubChem BioAssay (NCI).
The panel holds about 83,000 compounds, 20% with a hit somewhere; the sample as a whole holds those more often.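 Percent growth is the endpoint: 0 to 100 indicates growth inhibition (40 means 60% inhibition), 0 means no net growth, and negative values indicate cell death.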 Calls of active or inactive are those of the source. The calls were made as follows: active = growth percent below 10; inactive = the rest.

Key:
Assay in all cases: NCI-60 one-dose screen, 48 h (100 = growth as untreated, 0 = no growth, -100 = all killed)
Conditions in all cases: 10 µM unless noted
NCI-H23 lung = tested on: NCI-H23 lung
NCI-H226 lung = tested on: NCI-H226 lung
NCI-H322M lung = tested on: NCI-H322M lung
HOP-62 NSCLC = tested on: HOP-62 NSCLC
NCI-H460 lung = tested on: NCI-H460 lung
HOP-92 NSCLC = tested on: HOP-92 NSCLC
NCI-H522 lung = tested on: NCI-H522 lung
A549/ATCC NSCLC = tested on: A549/ATCC NSCLC
786-0 renal = tested on: 786-0 renal
COLO 205 colon = tested on: COLO 205 colon

Measured: growth

CC(=O)OCC(=O)[C@@]1(O)CC[C@H]2[C@@H]3CC(=C(Br)Br)C4=CC(=O)CC[C@]4(C)[C@H]3C(=O)C[C@@]21C
inactive: NCI-H23 lung 88.6% | NCI-H226 lung 92.1% | NCI-H322M lung 88.5% | HOP-62 NSCLC 71.9% | NCI-H460 lung 103% | HOP-92 NSCLC 87.3% | NCI-H522 lung 66.6% | A549/ATCC NSCLC 65.1% | 786-0 renal 85.1% | COLO 205 colon 99.5%

COc1ccc(/C=C/C(=O)c2ccc(Nc3ncnc4ccccc34)cc2)cc1OC
inactive: NCI-H23 lung 73.3% | NCI-H226 lung 104% | NCI-H322M lung 92.4% | HOP-62 NSCLC 92.8% | NCI-H460 lung 83.8% | HOP-92 NSCLC 74% | NCI-H522 lung 92.7% | A549/ATCC NSCLC 68.3% | 786-0 renal 79.2% | COLO 205 colon 109%

CCN1C(=O)N(CC)C2NC(SC)=NC21 (stereo not given)
inactive: NCI-H23 lung 98% | NCI-H226 lung 94.3% | NCI-H322M lung 92.3% | HOP-62 NSCLC 91.8% | NCI-H460 lung 103% | HOP-92 NSCLC 108% | NCI-H522 lung 102% | A549/ATCC NSCLC 103% | 786-0 renal 102% | COLO 205 colon 103%

CC(=O)N1c2ccccc2NC2=C(C(=O)N(Cc3ccccc3)C2(C)C)C1c1ccco1 (stereo not given)
inactive: NCI-H23 lung 20.9% | NCI-H226 lung 65.7% | NCI-H322M lung 44.6% | HOP-62 NSCLC 33.1% | HOP-92 NSCLC 21.1% | NCI-H522 lung 21.8% | A549/ATCC NSCLC 22% | 786-0 renal 21.4% | COLO 205 colon 16.8%
active: NCI-H460 lung 4.83%

C=CCn1c(SCC(=O)Nc2ccc(C(=O)/C=C/c3cc(OC)c(OC)c(OC)c3)cc2)nnc1-c1cc(OC)c(OC)c(OC)c1
inactive: NCI-H23 lung 55.2% | NCI-H226 lung 35.9% | NCI-H322M lung 85.5% | HOP-62 NSCLC 55% | NCI-H460 lung 31.4% | HOP-92 NSCLC 82.2% | NCI-H522 lung 47% | A549/ATCC NSCLC 47.2% | 786-0 renal 53.6% | COLO 205 colon 41.2%

COc1ccc(/C=C/C(=O)c2ccc(OC)c(OC)c2)cc1O
inactive: NCI-H23 lung 73.1% | NCI-H226 lung 86.3% | NCI-H322M lung 78.6% | HOP-62 NSCLC 39.7% | NCI-H460 lung 44.2% | HOP-92 NSCLC 29.1% | NCI-H522 lung 51.9% | A549/ATCC NSCLC 26.4% | 786-0 renal 98.2% | COLO 205 colon 104%

CC(C)(C)CC(C)(C)Nc1c(-c2ccc3c(c2)OCO3)nc2cnccn12
inactive: NCI-H23 lung 97.7% | NCI-H226 lung 90.1% | NCI-H322M lung 101% | HOP-62 NSCLC 97.9% | NCI-H460 lung 97.2% | HOP-92 NSCLC 70.3% | NCI-H522 lung 74.1% | A549/ATCC NSCLC 82.7% | 786-0 renal 67.7% | COLO 205 colon 102%

COc1cc(COC(=O)CCCCC[P+](c2ccccc2)(c2ccccc2)c2ccccc2)c(OC)c2c1OCO2
inactive: NCI-H23 lung 51.9% | NCI-H226 lung 67.6% | NCI-H322M lung 84.1% | HOP-62 NSCLC 79.2% | NCI-H460 lung 64.5% | HOP-92 NSCLC 20.1% | NCI-H522 lung 50.2% | A549/ATCC NSCLC 81.2% | 786-0 renal 91.9% | COLO 205 colon 71.4%

Cc1cc(C)c(C=O)c(C)c1
inactive: NCI-H23 lung 101% | NCI-H226 lung 95.2% | NCI-H322M lung 106% | HOP-62 NSCLC 72.4% | NCI-H460 lung 106% | HOP-92 NSCLC 86.4% | NCI-H522 lung 82.7% | A549/ATCC NSCLC 72.1% | 786-0 renal 96.2% | COLO 205 colon 107%

Cn1/c(=N/NC(N)=S)ccc2ccccc21
inactive: NCI-H23 lung 94.9% | NCI-H226 lung 88.9% | NCI-H322M lung 82.4% | HOP-62 NSCLC 98.6% | NCI-H460 lung 108% | HOP-92 NSCLC 109% | NCI-H522 lung 88.9% | A549/ATCC NSCLC 97.7% | 786-0 renal 104% | COLO 205 colon 114%

COc1ccc(CC(C)=C(c2ccc(OCCN(C)C)cc2)c2ccc(OCCN(C)C)cc2)cc1
inactive: NCI-H23 lung 89.3% | NCI-H226 lung 88.9% | NCI-H322M lung 85.8% | HOP-62 NSCLC 82.6% | NCI-H460 lung 79.6% | HOP-92 NSCLC 37.1% | NCI-H522 lung 79.5% | A549/ATCC NSCLC 77.1% | 786-0 renal 68.1% | COLO 205 colon 67.3%

CC(C)Sc1nc(NN)c(C#N)c(-c2ccccc2)n1
inactive: NCI-H23 lung 100% | NCI-H226 lung 100% | NCI-H322M lung 91.1% | HOP-62 NSCLC 102% | NCI-H460 lung 98.6% | HOP-92 NSCLC 83.5% | NCI-H522 lung 94.7% | A549/ATCC NSCLC 102% | 786-0 renal 97.8% | COLO 205 colon 114%

Cc1ccc(C2CC(c3cccc(Nc4ccncc4)c3)=NN2c2ccc(Cl)cc2)cc1 (stereo not given)
active: NCI-H23 lung -83.2% | NCI-H226 lung -38.8% | NCI-H322M lung -99.7% | HOP-62 NSCLC -65.9% | NCI-H460 lung -76.1% | HOP-92 NSCLC -90.3% | NCI-H522 lung -71.2% | A549/ATCC NSCLC -34.5% | 786-0 renal -88.4% | COLO 205 colon -66.3%

Cc1c2c(cc[n+]1Cc1ccccc1)c1ccc(OCC3CCCCC3)cc1n2CC1CCCCC1
active: NCI-H23 lung -76.7% | NCI-H226 lung -89.1% | NCI-H322M lung -83.2% | HOP-62 NSCLC -95% | NCI-H460 lung -93.4% | HOP-92 NSCLC -85.6% | NCI-H522 lung -84.5% | A549/ATCC NSCLC -93.1% | 786-0 renal -91.3% | COLO 205 colon -95.2%

COc1cc(-c2cc(=O)oc3cc(O)ccc23)cc(OC)c1OC
inactive: NCI-H23 lung 88.1% | NCI-H226 lung 87.3% | NCI-H322M lung 96.7% | HOP-62 NSCLC 87.6% | NCI-H460 lung 69.5% | HOP-92 NSCLC 54.2% | NCI-H522 lung 80.2% | A549/ATCC NSCLC 90.1% | 786-0 renal 99.7% | COLO 205 colon 99.4%

Cc1nn(-c2ccccc2)c(N2CCOCC2)c1/C=N/N=c1\sc2ccccc2n1C
inactive: NCI-H23 lung 79% | NCI-H226 lung 73.8% | NCI-H322M lung 92.6% | HOP-62 NSCLC 99.4% | NCI-H460 lung 39.6% | HOP-92 NSCLC 53% | NCI-H522 lung 81.5% | A549/ATCC NSCLC 87.7% | 786-0 renal 96.7% | COLO 205 colon 82.7%

COc1cc2ncnc(Nc3ccc(C(=O)/C=C/c4ccc(C(F)(F)F)cc4F)cc3)c2cc1OC
inactive: NCI-H23 lung 99.5% | NCI-H226 lung 92.7% | NCI-H322M lung 99.7% | HOP-62 NSCLC 144% | NCI-H460 lung 108% | HOP-92 NSCLC 113% | NCI-H522 lung 98.3% | A549/ATCC NSCLC 95.2% | 786-0 renal 85.6% | COLO 205 colon 160%

COc1ccc(-c2nc(N/N=C/c3cccc(Br)c3)nc(N3CCOCC3)c2C#N)cc1
inactive: NCI-H23 lung 103% | NCI-H226 lung 75.8% | NCI-H322M lung 88.5% | HOP-62 NSCLC 79.1% | NCI-H460 lung 31.8% | HOP-92 NSCLC 82% | NCI-H522 lung 70.6% | A549/ATCC NSCLC 62.2% | 786-0 renal 35.6% | COLO 205 colon 40.8%

COc1ccccc1/C=C1\COc2ccc(-c3ccccc3)cc2C1=O
inactive: NCI-H23 lung 68% | NCI-H226 lung 88.4% | NCI-H322M lung 80% | NCI-H460 lung 12.2% | HOP-92 NSCLC 49.3% | NCI-H522 lung 51.9% | A549/ATCC NSCLC 37.8%
active: HOP-62 NSCLC -55.3% | 786-0 renal -49.2% | COLO 205 colon 9.86%

CCN(CCNc1cc(OC)cc2cccnc12)CCc1ccccc1
inactive: NCI-H23 lung 78.1% | NCI-H226 lung 86.2% | NCI-H322M lung 108% | HOP-62 NSCLC 64.9% | NCI-H460 lung 86% | HOP-92 NSCLC 77.2% | NCI-H522 lung 63.7% | A549/ATCC NSCLC 74.4% | 786-0 renal 87.2% | COLO 205 colon 68.8%

Cc1c2c(cc[n+]1Cc1ccccc1)c1ccc(OCc3ccccc3)cc1n2Cc1ccccc1
active: NCI-H23 lung -12.2% | NCI-H226 lung -12% | NCI-H322M lung -26.9% | HOP-62 NSCLC -70.9% | NCI-H460 lung -87.5% | HOP-92 NSCLC -67.9% | NCI-H522 lung -47.1% | A549/ATCC NSCLC 4.01% | 786-0 renal -87.4% | COLO 205 colon -82.3%

CCC(C)N(CCNc1cc(OC)cc2cccnc12)CCC(C)C (stereo not given)
inactive: NCI-H23 lung 71.7% | NCI-H226 lung 88% | NCI-H322M lung 111% | HOP-62 NSCLC 62.4% | NCI-H460 lung 78.3% | HOP-92 NSCLC 87.9% | NCI-H522 lung 50% | A549/ATCC NSCLC 61.6% | 786-0 renal 95.7% | COLO 205 colon 68.3%

C[C@]12CCc3nc(Nc4cccc(O)c4)sc3C1=CC[C@@H]1[C@@H]2CC[C@]2(C)/C(=N\NC(N)=S)CC[C@@H]12
inactive: NCI-H23 lung 57.3% | NCI-H226 lung 91.8% | NCI-H322M lung 73.5% | HOP-62 NSCLC 32% | NCI-H460 lung 21.3% | HOP-92 NSCLC 52.1% | A549/ATCC NSCLC 59.3% | COLO 205 colon 42.7%
active: NCI-H522 lung -12.2% | 786-0 renal -36%

O=C(NCCc1ccccn1)OCc1nc2nc(Cl)nc(N3CCOCC3)c2[nH]1
inactive: NCI-H23 lung 37.6% | NCI-H322M lung 43.9% | HOP-62 NSCLC 27.3% | HOP-92 NSCLC 22.4% | A549/ATCC NSCLC 43.5% | 786-0 renal 13.9% | COLO 205 colon 17.2%
active: NCI-H226 lung -53.2% | NCI-H460 lung 3.35% | NCI-H522 lung -34.4%

N#CC1=C(N)Oc2c(ccc3ccccc23)C1c1ccc([N+](=O)[O-])cc1 (stereo not given)
inactive: NCI-H23 lung 79.1% | NCI-H226 lung 66.7% | NCI-H322M lung 95.2% | HOP-62 NSCLC 73.3% | NCI-H460 lung 69.8% | HOP-92 NSCLC 93.4% | NCI-H522 lung 57.5% | A549/ATCC NSCLC 73% | 786-0 renal 102% | COLO 205 colon 105%

O=C(Nc1cccc(C2=NCCN2)c1)c1ccc(OCCCOc2ccc(C(=O)Nc3cccc(C4=NCCN4)c3)cc2)cc1
active: NCI-H23 lung 1.27% | NCI-H322M lung -0.261% | NCI-H460 lung 6.54% | NCI-H522 lung -18.6% | A549/ATCC NSCLC -55.3% | COLO 205 colon -18.7%
inactive: NCI-H226 lung 52.8% | HOP-62 NSCLC 57.4% | HOP-92 NSCLC 18.8% | 786-0 renal 58.1%

COc1ccc(-c2nc(SCCC(C)C)nc(N/N=C(/C)c3ccc(C)cc3)c2C#N)cc1
inactive: NCI-H23 lung 84.5% | NCI-H226 lung 91.7% | NCI-H322M lung 87.4% | HOP-62 NSCLC 93.9% | NCI-H460 lung 99.7% | HOP-92 NSCLC 62.2% | NCI-H522 lung 87.2% | A549/ATCC NSCLC 99.3% | 786-0 renal 102% | COLO 205 colon 109%
